Screening results from PubChem BioAssay.
In the library only some 9.5% were active in any assay of this set; here they are far more common.
Pf growth 96h: P. falciparum growth inhibition at 96 hour, primary screen for plastid delayed-death inhibitors. Potency, µM (titrated, usually from 28.7 µM), for the others: at the top dose activity change, negative = inhibition, hits mostly inhibitors. 320,000 compounds, 6.9% hits. AID 504834. P. falciparum luciferase reporter growth, 96 h; also: potency is read from the fitted curve at half-maximal effect; % is scaled to controls: 0 for no effect and ±100 for the full control effect
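Two-generation exposure (96 h) targets delayed-death phenotype. Reporter parasites carrying integrated firefly luciferase, in red cells at 2% hematocrit and 0.05% parasitemia final, kept at 37 C, 5% CO2; luminescence loss indicates inhibition.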
SARS PLpro yeast-1: inhibitors of SARS-CoV papain-like protease in yeast; S. cerevisiae expressing SARS-CoV PLpro, growth rescue; 330,000 compounds, 0.19% hits; Potency, µM (top dose mostly 32.9 µM), for the others: at the top dose activity, positive = growth rescue, hits mostly activators; calls by dose curve; also: potency is read from the fitted curve at half-maximal effect; 0% is about no effect; nearly all actives have a fitted effect of over 55% in size
NS1 inh: blocks influenza NS1 protein function; Potency, µM (top dose mostly 46.1 µM), for inactives: at the highest dose activity, positive = more growth; 270,000 compounds, 0.4% hits; AID 2326; calls by dose curve; also: potency is read from the fitted curve at half-maximal effect; actives are rising curves; nearly all actives have a fitted effect of over 50% in size
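S. cerevisiae expressing influenza A NS1, grown in glucose, washed, then diluted 1:100 into pH 6.0 -URA galactose medium with 23 nl compound. Growth recovery read as OD600; NS1-free strain serves as control.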
RE007 growth inh: less growth of the S. pombe RE007 Vpr strain; 360,000 compounds, 0.21% hits; AID 651644; S. pombe RE007 Vpr strain, BacTiter-Glo ATP luminescence, 24 h; Potency, µM (highest dose often 92.2 µM), inactives show at the top dose activity change, negative = less growth, actives largely listed as inhibitors; active = well fitted falling curve with a large enough effect; inconclusive = small, poorly fitted or top-dose-only effect; inactive = no such curve, though single readings can be large or run the other way; also: potency is read from the fitted curve at half-maximal effect; % is scaled to controls: 0 for no effect and ±100 for the full control effect; nearly all actives have a fitted effect of over 50% in size
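Fission yeast strain RE007, carrying one chromosomally integrated HIV-1 vpr copy, was seeded at OD 0.01 in PMG+AL medium with 23 nL pinned compound. After 24 h at 30 °C and 99% humidity, viability was read by BacTiter-Glo luminescence.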
Pf growth 48h: inhibits P. falciparum growth in the first generation, 48 h; P. falciparum luciferase growth in erythrocytes, 48 h; Potency, µM (titrated, usually from 28.7 µM), for inactives: at the top dose activity change, negative = inhibition, usual class: inhibitors; 310,000 compounds, 5.9% hits; AID 504832; also: potency is read from the fitted curve at half-maximal effect; % is scaled to controls: 0 for no effect and ±100 for the full control effect
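Cell-based growth assay: transgenic P. falciparum expressing firefly luciferase, cultured in red cells within RPMI 1640 containing 0.5% w/v Albumax, 24 mM bicarbonate and gentamycin. A drop in luciferase activity indicates inhibition.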
SARS PLpro yeast-2: Inhibits SARS-CoV PLP in yeast, hit validation. shares compounds with SARS PLpro yeast-1. yeast expressing SARS-CoV PLpro, growth phenotype rescue. AID 652038. calls only. 1,000 compounds, 19% hits; call rule not given here
* hit, by the source's call; i = inactive; ? = inconclusive; . = not tested or not shown; + = active, no number; [ ] = dose if it differs, or a comment. Unless noted, calls follow the shape of the dose curve; as a rule, active = well fitted inhibition curve with a large enough effect; inconclusive = small, poorly fitted or top-dose-only effect, or another doubt; inactive = no such curve, though single readings can be large or run the other way.

SMILES	Pf growth 96h	SARS PLpro yeast-1	NS1 inh	RE007 growth inh	Pf growth 48h	SARS PLpro yeast-2
CN(C)Cc1ccccc1OC(=O)N(C)C	8%	3%	-4%	-4%	.	.
Cc1ccc(N=Nc2ccc(O)c3ncccc23)cc1	?	4µM*	-14%	1%	0.47µM*	i
CC(NC(=O)c1ccc(N(C)C)cc1)C1CC2CCC1C2 (stereo not drawn)	.	22µM*	13%	-9%	3%	i
Cc1ccc(NC(=O)CN(C)S(=O)(=O)c2cccs2)cc1C	.	?	12%	-1%	38%	i
CCOC(=O)C1(CCOc2ccccc2)CCN(Cc2ccc(OCCO)cc2)CC1	?	6%	-19%	3%	?	.
Oc1c(C(Nc2cccc(C(F)(F)F)c2)c2ccncc2)ccc2cccnc12 (stereo not drawn)	?	?	-7%	-26%	1.9µM*	i
CCN(CC(=O)Nc1ccc(OC)cc1)C(=O)c1ccc2[nH]c3c(c2c1)CC(C)CC3 (stereo not drawn)	?	-1%	.	3%	?	.
COc1cc([N+](=O)[O-])cc(/C=N/NC(=O)c2ccc(C)nc2)c1O	?	8.9µM*	11%	8%	33%	?
COc1cccc(NC(=O)N2CCCC2C(=O)NC2CCCC2)c1 (stereo not drawn)	-13%	-1%	0%	10%	25%	.
O=C(CCc1nc2ccccc2c(=O)[nH]1)Nc1ccccc1N1CCCCC1	.	.	.	-2%	.	.
COc1ccc(C(=O)Nc2cc3c(cc2N2CCCCC2)n(C)c(=O)n3C)cc1OC	?	4%	2%	19%	?	.
Cc1ccc(S(=O)(=O)N2CCC3(CC2)OCCO3)s1	?	?	0%	10%	8%	.
Cc1ccc(CN(C)C(=O)C2CCC(=O)N(CCc3ccccc3)C2)o1 (stereo not drawn)	?	?	14%	-11%	-3%	i
CC(Sc1nnc(NCc2ccccc2)s1)C(=O)Nc1ccc2c(c1)C(=O)c1ccccc1C2=O (stereo not drawn)	2%	?	?	13%	40%	+
CCN(CC)c1ccc(/C=N/Nc2nc(C)cc(=O)[nH]2)c(O)c1	1.9µM*	4.5µM*	14%	-8%	1.9µM*	i
O=C1Oc2ccccc2C(=O)/C1=C\N1C(=O)N/C(=C\c2ccccc2O)C1=O	.	.	3%	.	.	.
CC1Cc2ccccc2N1c1nc(C2CC2)nc2c1nnn2Cc1ccccc1 (stereo not drawn)	-5%	?	-7%	-1%	-3%	+
CCOc1cccc(CN2CCCC(N3CCc4cc(OC)c(OC)cc4C3)C2)c1O (stereo not drawn)	?	4%	11%	-10%	?	.
CCO[C@@H]1OC(C(=O)NC2CC2)=C[C@H](c2ccccc2)[C@H]1CCCO	3%	0%	-3%	9%	5%	.
COc1ccc(NC(=O)CSc2ccc(-c3ccccn3)nn2)cc1OC	?	10µM*	2%	-19%	?	i
CCCCCN(C(=O)NC(=O)Nc1ccc(C)cc1)S(=O)(=O)c1ccccc1	61%	3.2µM*	-10%	-5%	26%	i
CC(=O)OCC(=O)[C@@]1(O)CC[C@H]2[C@@H]3CCC4=CC(=O)C=C[C@]4(C)[C@H]3C(=O)C[C@@]21C	-24%	-1%	2%	-10%	0%	.
COC(=O)N1CCC2CC1c1c(Cl)cccc12 (stereo not drawn)	.	.	.	0%	.	.
CCOCCn1c(=O)c2c(nc3n2CCCN3Cc2ccccc2)n(C)c1=O	?	-2%	0%	10%	-22%	.
CC(C)Sc1ncnc2c1oc1ccccc12	19%	-8%	-15%	-13%	-3%	.
SMILES	Pf growth 96h	SARS PLpro yeast-1	NS1 inh	RE007 growth inh	Pf growth 48h	SARS PLpro yeast-2
O=C(Nc1ccccc1)N1CCCC(c2nc(-c3cccs3)no2)C1 (stereo not drawn)	.	16µM*	-62%	10%	21%	i
N#CCCN1CCCN(CCC#N)CCN(CCC#N)CCCN(CCC#N)CC1	36%	0%	2%	1%	3%	.
Cc1ccc(C)c(S(=O)(=O)N2CCN(C(=O)CSC(=S)N3CCCC3)CC2)c1	?	2%	.	17%	-20%	.
Cn1c(CNC(=O)CCNC(=O)c2ccccc2)cc(=O)n(C)c1=O	42%	19%	-11%	-2%	29%	.
CCOc1ccc(CNC(=S)NCc2ccc(OCC)cc2)cc1	7%	13µM*	10%	1%	19%	+
CC(C)(C)c1nnc(N/N=C/c2ccccc2O)n(N)c1=O	?	3.2µM*	-34%	-27%	3.3µM*	i
COc1ccc(/C=N/NC(=O)CN(CCc2ccccc2)S(=O)(=O)c2ccc(NC(C)=O)cc2)cc1OC	9.3µM*	3.5µM*	13%	6%	?	i
O=C(Cn1cnc2c(nnn2Cc2ccc(F)cc2)c1=O)NCc1ccco1	?	-7%	4%	9%	-7%	.
Cc1nc(N/N=C\c2ccc3c(c2)OCO3)sc1C	-1%	7.1µM*	-31%	-8%	-62%	+
CCCN1C(=O)c2cc(C(=O)Nc3cccc(C(C)=O)c3)ccc2C1Nc1cccc(C(C)=O)c1 (stereo not drawn)	?	-3%	-4%	20%	?	.
COc1ccc(NC(=O)C2CCCN(C(=O)Nc3cccc(OC)c3)C2)cc1 (stereo not drawn)	?	-1%	-8%	6%	16%	.
CNC(=S)NCc1ccc(Cl)cc1	.	.	.	5%	.	.
Cc1ccc(-c2noc(COc3ccc4c(c3)OCO4)n2)cc1	25%	13µM*	-1%	-5%	6%	i
Cc1cccc(C2=NN(c3ccc(Br)cc3)[C@@H](C(=O)N3CCOC3=O)[C@@H]2c2ccccc2)c1	.	3.5µM*	.	6%	.	i
CCC1(CC)NC(=O)N(CC(=O)Nc2cccc3ccccc23)C1=O	.	8%	.	-1%	.	.
O=S(=O)(Cc1cnc(Cl)s1)c1ccccc1	12%	13µM*	1%	2%	4%	i
CC(C)CNC(=O)CSc1ccc(S(=O)(=O)N2CCN(C)CC2)cn1	?	0%	.	-5%	-1%	.
Cc1ccc(C(NC(=O)C(C)C)c2cc([N+](=O)[O-])c3cccnc3c2O)cc1 (stereo not drawn)	22%	?	4%	2%	3%	?
Cc1ccc(C(=O)N2[C@@H]3CN(C)C(=O)[C@@]2(Cc2ccccc2)[C@H]2C(=O)N(Cc4ccccc4)C(=O)[C@@H]32)cc1	.	.	.	-8%	.	.
O=C(CCSc1ccccc1Cl)Nc1cccc([N+](=O)[O-])c1	100%	-12%	-38%	26%	111%	.
O=C(N/N=C/c1c(O)n(-c2ccccc2Cl)c(=O)c2ccccc12)c1cccnc1	?	5.6µM*	.	8%	?	i
COc1ccc(NC(=O)CN(C)C(=O)CN2C(=O)c3ccc([N+](=O)[O-])cc3C2=O)cc1	35%	-7%	-5%	-15%	105%	.
CCC(OC(=O)CN1C(=O)C(=O)c2ccccc21)C(=O)Nc1ccccc1OC (stereo not drawn)	?	9%	16%	-11%	0%	.
CCCCCCSc1ccc(-c2nc3ccc(C)cn3c2NCc2ccccc2)cc1	?	2%	.	-2%	?	.
O=C(C1=C[C@@H](c2ccc3c(c2)OCO3)C[C@@H](OCCCCO)O1)N1CCOCC1	?	0%	2%	0%	?	.
